From PubChem
Gal4-VP16 FLuc: Gal4-VP16 reporter inhibition counter-screen | Drosophila S2 Gal4-VP16 UAS-luciferase, luminescence, 20 h | Potency, µM (highest dose often 53.6 µM), for inactives: at the top dose activity, negative = inhibition, hits mostly inhibitors | hit rate 3.5% among 310,000;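 also: Gal4-VP16 expression switched on by copper sulfate through the metallothionein promoter; nearly all actives have a fitted effect of over 50% in size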
RORg inh: inhibitors of mouse ROR gamma transcriptional activity; P51450; Drosophila S2 Gal4-RORgamma UAS-luciferase reporter, 20 h; Potency, µM (titrated, usually from 53.6 µM), without a hit: at the top dose activity change, negative = inhibition, actives largely listed as inhibitors; hit rate 5.4% among 310,000; also: nearly all actives have a fitted effect of over 60% in size
Target sequence (P51450 whole entry, looked up, the tested form may be a part): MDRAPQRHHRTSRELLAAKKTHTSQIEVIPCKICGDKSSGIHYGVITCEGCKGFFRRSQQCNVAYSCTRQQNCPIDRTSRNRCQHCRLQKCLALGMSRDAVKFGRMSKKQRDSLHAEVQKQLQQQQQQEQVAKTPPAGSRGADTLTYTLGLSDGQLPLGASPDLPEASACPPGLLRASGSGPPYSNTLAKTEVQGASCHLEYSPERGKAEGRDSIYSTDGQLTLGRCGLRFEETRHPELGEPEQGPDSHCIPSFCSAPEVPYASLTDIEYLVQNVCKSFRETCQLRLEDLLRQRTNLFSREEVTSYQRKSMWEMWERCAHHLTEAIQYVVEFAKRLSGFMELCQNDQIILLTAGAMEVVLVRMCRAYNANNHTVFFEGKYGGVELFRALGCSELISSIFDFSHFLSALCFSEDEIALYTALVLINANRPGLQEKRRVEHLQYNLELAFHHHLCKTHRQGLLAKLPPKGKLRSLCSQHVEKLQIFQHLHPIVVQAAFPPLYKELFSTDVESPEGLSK
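Luminescence from a UAS-regulated Photinus luciferase reporter in stably transfected Drosophila Schneider cells is measured; decreased signal marks ROR gamma inhibition. Fusion expression is induced by 700 uM copper sulfate for 20 hr.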
Luc counter: counter-screen: inhibitors of Kinase-Glo firefly luciferase. Q27757. Kinase-Glo luciferase, ATP luminescence, 8 min. hit rate 0.28% among 200,000. AID 1379. Potency, µM (titrated, usually from 38.3 µM), without a hit: at the top dose activity change, negative = inhibition, hits mostly inhibitors; also: nearly all actives have a fitted effect of over 60% in size
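Compound is pinned into ATP-containing buffer (10 uM ATP, imidazole pH 7.2, 7 mM MgCl2). Kinase-Glo luciferase reagent is then added. Light output is recorded following an 8-min room-temperature incubation.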
Starred values were filed as active, the others as inactive; ? = inconclusive; . = no result shown; [ ] = dose if it differs, or a comment. Most compounds without a hit are left out; they make up all but 6.4% or so of the library. Calls follow the shape of the dose curve; as a rule, active = well fitted curve in the direction sought with a large enough effect; inconclusive = small, poorly fitted or top-dose-only effect, or another doubt; inactive = no such curve, though single readings can be large; an effect the other way counts as inactive or inconclusive. % is scaled to controls: 0 for no effect and ±100 for the full control effect; potency is read from the fitted curve at half-maximal effect.

SMILES	Gal4-VP16 FLuc	RORg inh	Luc counter
Cc1ccc(CNS(=O)(=O)c2cn(C)c(=O)n(C)c2=O)cc1	-12.2%	-10.0%	.
Cc1ccccc1CN1CCN(CC(=O)NCc2ccccc2)CC1	-2.3%	-0.1%	.
Cc1ccc(NC(=S)Nc2ccc(S(=O)(=O)Nc3ncccn3)cc2)cc1Cl	?	31.6µM*	.
Cc1cc(/C=N/NC(=O)C(O)(c2ccccc2)c2ccccc2)c(C)n1-c1cccc(C(=O)O)c1	5.9%	-8.6%	.
O=C(CCc1ccccc1)NC(=S)Nc1cccc(Br)c1	?	11.2µM*	1.1%
C=CCCN(Cc1ccc(OC)cc1)S(=O)(=O)c1ccccc1Br	-0.4%	-14.5%	.
Cc1ccc(-c2n[nH]c(=S)n2/N=C/C=C\c2ccccc2[N+](=O)[O-])cc1	-20.6%	?	-4.0%
O=C(COC(=O)C1CC2C=CC1C2)NCc1ccccc1Cl (stereo not drawn)	-6.5%	-1.3%	14.7%
Cc1ccc(/C=N/Nc2cc(C)nc(NCc3ccccc3)n2)cc1	?	20µM*	.
CSc1nc(Cc2ccccc2)cc(=O)[nH]1	-6.8%	-1.6%	1.4%
COc1ccc(-c2cc(C(F)F)nc(-n3nc(C)cc3C)n2)cc1	1.41µM*	0.891µM*	2.8%
CC(C)Cn1c(-c2ccncc2)n[nH]c1=S	0.2%	?	0.4%
CC[C@H]1[C@@H]2C=C[C@@H]3[C@H]4C/C=C\C(=O)NCCC[C@@H]5NC(=O)C(=C5O)C(=O)CC[C@@H]4C[C@@H]3[C@H]2C[C@H]1C	-1.5%	2.24µM*	.
COc1ccc(-c2nc(CS(=O)CC(=O)NCc3ccc(Cl)cc3)c(C)o2)cc1 (stereo not drawn)	6.6%	8.91µM*	1.0%
COc1ccc(-c2cc3c(nn2)-c2ccccc2C3=O)cc1	?	2.51µM*	5.01µM*
O=c1c2ccccc2nc(N/N=C/c2ccc(O)cc2)n1O	-27.8%	11.2µM*	11.2µM*
CCOCC(=O)Nc1nc2ccc(OCC)cc2s1	?	?	-21.4%
Cc1ccc(CC(=O)N2CCN(C(=O)C3CCCO3)CC2)cc1 (stereo not drawn)	0.4%	12.2%	.
O=C1C[C@@H](O)[C@@H](O)[C@H]2[C@@H]3C(=O)N(Cc4ccccc4)C(=O)[C@@H]3CC[C@H]12	-5.1%[10 µM]	9.3%[10 µM]	.
CCCCCCCCCC(=O)NNC(=O)c1c(O)c2ccccc2n(CC)c1=O	0.1%	-11.0%	-3.1%
CC(C)(C)OC(=O)[C@H](Cc1ccccc1)NC(=O)c1nc[nH]c1C(=O)NCc1ccccc1	15.8µM*	11.2µM*	.
Clc1ccccc1Cc1noc(CN2CCN(Cc3ccccn3)CC2)n1	-11.4%	-14.3%	-0.8%
COc1ccc(C(=O)/C=C2/C(=O)Nc3ccccc32)cc1	?	10µM*	.
Cc1ccc(-n2cc(C(C)(C)C)[nH]c2=S)cc1	6.31µM*	2.24µM*	-1.3%
Cc1cc(C(=O)C[N+]2(C)CCOCC2)c(C)n1-c1ccc(Br)cc1	3.0%	4.1%	-6.5%
SMILES	Gal4-VP16 FLuc	RORg inh	Luc counter
CC(=O)NCCNC(=O)C1CCCCN1S(=O)(=O)c1ccccc1 (stereo not drawn)	-5.7%	-3.1%	-0.6%
Cc1noc(C(=O)NCc2ccccc2)c1Cl	0.4%	15.9%	0.3%
CC(C)Nc1nc(Oc2ccc(Cl)cc2Cl)cc(C(F)(F)F)n1	?	25.1µM*	3.6%
CO/N=C/C=C1/N(C)c2ccccc2C1(C)C	-2.8%	-13.6%	0.6%
CC(=O)c1ccc(NC(=O)c2cccc(NC(=O)c3ccccc3)c2)cc1	9.7%	37.2%[1.91 µM]	.
O=C(/C=C\c1ccccc1)NCC(=O)N/N=C/c1ccc(O)cc1O	-13.2%	-39.1%	.
COc1cc2c3nnc(-c4ccc(F)cc4)c-3cn(Cc3cccc(F)c3)c2cc1OC	-29.7%	?	-11.7%
S=C1Cc2ccccc2C(c2ccc(Cl)cc2)N1 (stereo not drawn)	5.62µM*	6.31µM*	.
O=[N+]([O-])c1ccc(-c2nnc3n2CCCCC3)cc1	1.1%	1.6%	.
CCn1c(COc2ccc(C)cc2)nc2ccccc21	?	8.91µM*	-9.8%
CC(C)N(CCn1c(=S)[nH]c2ccccc2c1=O)C(C)C	-1.6%	?	-0.3%
COC(=O)c1sc(N)c(C(=O)OC)c1Cn1ncc(Cl)c(Cl)c1=O	12.6µM*	?	.
O=C(NNC(=O)c1ccco1)c1ccccc1	-9.7%	-11.3%	1.6%
O=C(COc1ccccc1)NC(NC(=S)Nc1ccccc1O)C(Cl)(Cl)Cl (stereo not drawn)	-9.0%	44.8%	1.8%
O=c1c2ccccc2c2ccccc2c(=O)n1-c1cc2c3ccccc3ccc2c2ccccc12	.	.	-1.6%[7.66 µM]
c1ccc(-c2nc3ccccn3c2NC2CCCC2)nc1	-0.3%	6.7%	2.6%
CCc1ccc(S(=O)(=O)/N=C2\C=C(Nc3ccc(C(=O)O)cc3)C(=O)c3ccccc32)cc1	?	11.2µM*	.
Cc1noc(C)c1COC(=O)c1cccc(N(C)C)c1	-20.6%	40.5%	-1.6%
Cc1cc2c(c(=O)o1)[C@@H](O)[C@H]1O[C@@H]1C2=O	-13.3%[10 µM]	?	.
